# Measurements reported in PubChem BioAssay AID463212 (Sanford-Burnham Center for Chemical Genomics, 2010).
# Hit rate of the full screen: of about 330,000 compounds, about 4,400 (1.3%) were called active. What follows is part of a selection rich in actives, with near analogues and random picks from the rest. A number with no mark means an inactive call.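 How the source made its calls: active means growth inhibition of the mutant yeast at or above 50%; inactive means the rest.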
# Assay: growth inhibition of tim23-1 ts yeast – luminescence, uHTS, primary screen (AID 463212);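 further: temperature-sensitive mutant grown at 25 °C; plate controls were DMSO-treated mutant yeast for no effect and medium wells lacking yeast for full effect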
# Conditions: S. cerevisiae tim23-1 growth, BacTiter-Glo luminescence, 24 h; at 20 µM; active compounds read high
row,Compound,inhibition
1,CCn1cc(C(=O)NC2CCCCCC2)c(=O)c2cc(S(=O)(=O)N3CCCCC3)ccc21,12.1%
2,O=C(COc1ccc(Cl)cc1Cl)N/N=C/c1ccccn1,39%
3,Cn1nc(C(F)(F)F)c(-c2ccc(F)cc2)c1NC(=O)CSCC(=O)O,-1.38%
4,CC(C)(C)NC(=O)CN1CCC(NC(=O)C23CC4CC(CC(C4)C2)C3)CC1,18%
5,CCOc1ccccc1NC(=O)c1cc(S(=O)(=O)N2CCC3(CC2)OCCO3)ccc1F,24.5%
6,O=C(Nc1ccc(N2CCN(C(=O)c3cccs3)CC2)cc1)c1cccnc1Cl,12.9%
7,COC(=O)c1c(NC(=O)CSc2nncs2)sc2c1CCCCC2,52.6% (active)
8,O=C(NCCc1ccco1)c1nn(Cc2ccccc2)c(=O)c2ccccc12,8.6%
9,Cc1[nH][nH]c(=O)c1C(c1ccc(-c2ccc(Cl)cc2)o1)c1c(C)[nH][nH]c1=O,84.6% (active)
10,Cc1ccccc1-n1nc(SCC(=O)O)sc1=S,-2.14%
11,CCOc1ccccc1C1NC(=O)NC(C)=C1C(=O)OCc1ccco1 (configuration not stated),16%
12,Cc1ccc(C(=O)OC2CCCN(C)C2)cc1 (configuration not stated),-2.9%
13,O=c1c2ccccc2nc2n1C(CSCc1cccc(C(F)(F)F)c1)CS2 (configuration not stated),14.7%
14,COc1ccc(CNc2ncnc3ccccc23)cc1,-0.028%
15,O=C1[C@@H](c2ccccc2)[C@@H](c2ccccc2)N1c1cccnc1,70.3% (active)
16,CNS(=O)(=O)c1cnccc1N1CCN(c2cccc(C)c2)CC1,0.287%
17,COc1ccc(S(=O)(=O)N2CCN(C(C)C(=O)Nc3ccc(C(C)C)cc3)CC2)cc1 (configuration not stated),50.6% (active)
18,CCN(C(=O)COC(=O)C1CCN(S(=O)(=O)c2ccc(C)c(C)c2)CC1)C1CCS(=O)(=O)C1 (configuration not stated),0.758%
19,CC(C)[C@H](NC(=O)OCc1ccccc1)C(=O)OCc1ccccc1,16%
20,Cc1cccc(NC(=O)c2nc(S(=O)(=O)Cc3ccccc3)ncc2Cl)c1,75.9% (active)
21,COc1ccc(Oc2cn[nH]c2-c2ccc(OC)cc2O)cc1,66.3% (active)
22,CCOC(=O)c1c(N)nn(C(=O)c2ccccc2)c1-c1ccccc1,27%
23,CCOc1cc(/C=C2\SC(N3CCCCC3)=NC2=O)ccc1O,38.3%
24,CC(=O)C1=C(C)NC(=O)NC1c1ccc2c(c1)OCO2 (configuration not stated),0.126%
25,CCOc1ccc(OCC(=O)Nc2c3c(nn2C(C)(C)C)CS(=O)(=O)C3)cc1,11.1%

row,Compound,inhibition
1,Cc1ccc(NC(=O)c2cc(-c3ccccc3O)n[nH]2)cc1C,-2.65%
2,COc1ccc2nc(NC(=O)NC3CCCCC3)sc2c1,58.4% (active)
3,Cc1ccc(C)c(OCc2cc(C(=O)N3CCN(c4cnccn4)CC3)no2)c1,23.9%
4,S=C(Nc1ccc(Br)cc1Cl)N1CCC2(CC1)OCCO2,20.7%
5,COc1ccc(NC(=O)CSc2nc(NS(=O)(=O)c3ccc(C)cc3)cc(=O)[nH]2)cc1,2.94%
6,O=C1C=C(c2cccc(Cl)c2)C[C@@H](c2ccc(F)cc2)C1,35.1%
7,COc1ccc(CN(C)C(C)C(=O)NC2CCCc3ccccc32)cc1 (configuration not stated),24.3%
8,CC/C(=N\NC(=S)NC(C)C)c1ccc(OC(F)F)cc1,30.3%
9,Cc1ccc2cc3cc(C(=O)N4CCCCCC4)oc3nc2c1,53.8% (active)
10,CCCOc1ccc(CN(CCO)CCO)cc1C(=O)OC,1.64%
11,CC(=O)O[C@H]1c2ccccc2-c2ccccc2[C@@H]1OC(C)=O,21.8%
12,NC(=O)c1oc2ccccc2c1NC(=O)CS(=O)(=O)c1ccccc1,6.4%
13,Cc1cc(C)cc(NC(=O)N2CCCCCCC2)c1,27.5%
14,C/C(=N\N(C)C)c1ccc(OCCOc2ccc([N+](=O)[O-])cc2)cc1,20.4%
15,CCN(C(=O)c1cc([N+](=O)[O-])ccc1NCc1cccnc1)c1ccccc1,24.3%
16,C#CCN1C(=O)C(O)(CC(=O)c2cc(OC)ccc2OC)c2ccccc21 (configuration not stated),30%
17,O=S(=O)(c1ccccc1)c1nc(Cc2ccccc2)oc1N1CCOCC1,7.56%
18,CCSc1sc(CC)cc1C=O,-3.29%
19,Cc1ccc(Oc2cnn(-c3ccccc3)c(=O)c2Br)cc1,55.2% (active)
20,CCOc1cccc(NC(=O)Cn2nc(-c3ccc4c(c3)OCCO4)ccc2=O)c1,-11.4%
21,CCCCC(CC)CNC(=O)C(=O)C1C(=O)Nc2ccccc21 (configuration not stated),51.7% (active)
22,CCN(CC)S(=O)(=O)c1ccc(CNC(=O)CN2C(=O)NC3(CCc4ccccc43)C2=O)cc1 (configuration not stated),9.27%
23,CCc1ccccc1NC1c2ccccc2C(=O)N1c1cccnc1 (configuration not stated),-9.01%
24,CC(C)(C)n1nnnc1C(c1ccccc1F)N1CCN(C(=O)c2ccco2)CC1 (configuration not stated),19.8%
25,COc1cccc(NC(=O)COC(=O)CCOc2ccccc2OC)c1,8.9%

row,Compound,inhibition
1,O=C(N/N=C\c1cc(Br)c(Br)o1)C1COc2ccccc2O1 (configuration not stated),50.2% (active)
2,Cc1c(CN2CCC(n3nccc3NC(=O)CCc3ccccc3)CC2)cnn1C,3.04%
3,C=CCNC(=O)c1ccc2c3n(nc2c1)-c1ccc(C)cc1CO3,57.6% (active)
4,O=C(c1[nH]ncc1-c1ccc(Cl)cc1)C1CO1 (configuration not stated),43.9%
5,Cc1cccc(Nc2nc(-c3ccccc3)cs2)n1,55.1% (active)
6,OCCN1CCN(c2nnc(-c3ccccc3)c3ccccc23)CC1,-13.1%
7,CSC(=S)N/N=C/c1c[nH]c2ccccc12,63.2% (active)
8,CC(=O)N1c2ccc(S(=O)(=O)N3CCCC(C(=O)Nc4cccc(F)c4)C3)cc2CC1C (configuration not stated),19.4%
9,CCOc1ccc(CN2CCC(n3nccc3NC(=O)C3CC3)CC2)cc1CO,-0.767%
10,O=C(NCc1ccc2c(c1)OCO2)c1c(O)nc2sccn2c1=O,68.2% (active)
11,CC(=O)Nc1ccc(Nc2cc(C)nc(Nc3ccc(NC(C)=O)cc3)n2)cc1,8.84%
12,CC1CCN(C(=S)c2ccc(-c3ccc(Cl)cc3Cl)o2)CC1,17.6%
13,CCOC(=O)N1CCN(C(=O)c2ccc3nc4cc(Cl)ccc4c(=O)n3c2)CC1,10.4%
14,Cc1cccc(/C=N/NC(=O)CNc2cccc3ccccc23)n1,17.8%
15,CN(C)/C=C(/C(=O)c1ccccc1Cl)S(C)(=O)=O,8.01%
16,O=C(CCCNS(=O)(=O)c1cccc2nsnc12)NCCN1CCN(c2ccccc2F)CC1,1.63%
17,CCN1C(=O)/C(=C2\SC(N3CCCCC3)=NC2=O)c2ccccc21,54.8% (active)
18,N/C(=N\OC(=O)c1cc(-c2ccccc2)nc2ccccc12)c1ccncc1,79.2% (active)
19,CC1(C)C=Cc2c(ccc3c2OC[C@@H](c2ccc(O)cc2O)C3)O1,81.8% (active)
20,O=C(CNC(=O)c1ccc(-c2ccccc2)cc1)OCc1ccc(Cl)cc1,-7.6%
21,COC(=O)c1sccc1NN1C(=O)c2ccccc2C1=O,13.6%
22,CCSC1=C(C#N)C(=O)n2c1cc1c2CCCC1,58% (active)
23,c1ccc(-c2nc(NCc3ccco3)c3ccccc3n2)cc1,53% (active)
24,COc1cccc2c1CCC(NC(C)=O)C2=O (configuration not stated),0.522%
25,Cc1cccc(-[n+]2c(-c3cccc(Br)c3)[nH]c3nc4ccccc4nc32)c1,22.7%

row,Compound,inhibition
1,CSc1ccccc1NC(=O)COC(=O)CCCOc1ccc(C)cc1,-1.47%
2,COC(=O)CNS(=O)(=O)c1ccc(Cc2ccc(S(=O)(=O)NCC(=O)OC)cc2)cc1,31.2%
3,O=C(Nc1cc(-c2ccccc2)nn1-c1ccccc1F)c1ccc([N+](=O)[O-])cc1,18.1%
4,COc1ccc2nc(NC(=O)[C@@H]3CCCN3C(=O)c3cccs3)sc2c1,25.9%
5,COC(=O)N/N=C/c1ccc(-c2ccc(Cl)c(Cl)c2)o1,54.7% (active)
6,O=C(COc1ccc(F)cc1Br)NCC1COc2ccccc2O1 (configuration not stated),25%
7,Cc1c(C)c2ccc(OCC(=O)N3CCN(c4cccc(Cl)c4)CC3)cc2oc1=O,-6.57%
8,O=C(NCCCN1CCOCC1)c1cc(-c2cccc(O)c2)on1,-0.573%
9,CC1CCCCC1NC(=O)C1CCCN1S(=O)(=O)c1cccc2nsnc12 (configuration not stated),6.89%
10,Cc1ccccc1Nc1nc(-c2cccnc2)cs1,33.4%
11,Cc1cccc(NC(=O)c2ccc3ccccc3n2)n1,26.7%
12,O=C(Oc1cccc(O)c1)C1CCCCC1,25.1%
13,CN(CC(=O)Nc1ccccc1C(F)(F)F)C(=O)Cc1ccccc1F,14.9%
14,CCOc1ccccc1Oc1cn[nH]c1-c1ccc(OC)cc1O,-69.3%
15,CC(=O)c1c(C)[nH]c(C(=O)CN2C(=O)NC(C)(C)C2=O)c1C,-12.9%
16,CC(C)c1ccc(S(=O)(=O)N2CCN(C(C)C(=O)NC3CCCC3)CC2)cc1 (configuration not stated),13.4%
17,COc1ccc(OCC(=O)Nc2ccc(NC(=O)c3ccco3)c(C)c2)cc1,16.1%
18,CN(c1ccc(OCC(=O)O)cc1)S(=O)(=O)c1ccc2ccccc2c1,3.8%
19,COc1ccc(-c2onc(C)c2-c2ccc3c(c2)OCCO3)c(O)c1,28.1%
20,Cc1cc(Cl)ccc1C(=O)C1CCCN(C(=O)c2nonc2C)C1 (configuration not stated),41.7%
21,CCS(=O)(=O)Nc1cccc(-c2cc(-c3ccccc3)c3cc(C)ccc3n2)c1,29.6%
22,COc1ccc2[nH]c(C(=O)N/N=C/c3cc(OC)c(OC)c(OC)c3)cc2c1,20.6%
